In the library only some 4.1% were active in any assay of this set; here they are far more common.
CFTR F508del cor = correctors of CFTR F508del function in bronchial epithelial cells; CFBE cells, YFP halide quenching; stimulated with forskolin plus potentiator P3; % fluorescence drop versus neutral controls; activity (quench increase), % at 7.58 µM; 350,000 compounds, 0.36% hits;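 active = mean added fluorescence quench of at least 8% versus neutral control, with both replicates also reaching 8%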;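 note: cells transiently co-express mutant CFTR-F508del with the halide-sensitive YFP; corrector assay measuring rescue of mutant channel to the surface after 24 h compound exposure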
ALR H2O2 inh = inhibitors of human sulfhydryl oxidase ALR; purified ALR, DTT oxidation, H2O2 HRP-luminol luminescence; inhibition, % (test concentration not listed); 290,000 compounds, 3.8% hits; AID 485317;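 active = mean replicate inhibition above about 79%, with every replicate also reaching it, limit read from the data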
PglD inh = blocks C. jejuni PglD acetyltransferase activity | purified PglD enzyme, DTNB colorimetric CoA detection | inhibition, % at 12.5 µM | 360,000 compounds, 0.098% hits; in the data active = inhibition above about 16%, passing the limit was not always enough
CASP6 VEID inh = caspase-6 (human) enzyme inhibition; P55212; purified caspase-6, Z-VEID-R110 cleavage fluorescence; inhibition, % at 12.5 µM; 350,000 compounds, 0.53% hits;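 active = mean inhibition across replicates at least about 35%, with every replicate also reaching that limit, limit read from the data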;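 note: 0% = median of neutral control wells and 100% = no fluorescence left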
HIV Env fusion = HIV envelope-mediated fusion inhibition; 360,000 compounds, 1.1% hits; HeLa-JRFL Env/CEM21 cell fusion, luciferase; inhibition, % at 12.3 µM;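 active = mean replicate inhibition score of at least 50 and every replicate individually at or above 50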;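 note: 0% = plate neutral controls and 100% = maraviroc near 300 nM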
NSD2 inh = blocks human histone methyltransferase NSD2 | O96028 | NSD2 peptide methylation, AlphaScreen, 120 min | inhibition, % at 12.5 µM | 310,000 compounds, 0.54% hits; in the data active = inhibition above about 50%
Target sequence (O96028 whole entry, looked up): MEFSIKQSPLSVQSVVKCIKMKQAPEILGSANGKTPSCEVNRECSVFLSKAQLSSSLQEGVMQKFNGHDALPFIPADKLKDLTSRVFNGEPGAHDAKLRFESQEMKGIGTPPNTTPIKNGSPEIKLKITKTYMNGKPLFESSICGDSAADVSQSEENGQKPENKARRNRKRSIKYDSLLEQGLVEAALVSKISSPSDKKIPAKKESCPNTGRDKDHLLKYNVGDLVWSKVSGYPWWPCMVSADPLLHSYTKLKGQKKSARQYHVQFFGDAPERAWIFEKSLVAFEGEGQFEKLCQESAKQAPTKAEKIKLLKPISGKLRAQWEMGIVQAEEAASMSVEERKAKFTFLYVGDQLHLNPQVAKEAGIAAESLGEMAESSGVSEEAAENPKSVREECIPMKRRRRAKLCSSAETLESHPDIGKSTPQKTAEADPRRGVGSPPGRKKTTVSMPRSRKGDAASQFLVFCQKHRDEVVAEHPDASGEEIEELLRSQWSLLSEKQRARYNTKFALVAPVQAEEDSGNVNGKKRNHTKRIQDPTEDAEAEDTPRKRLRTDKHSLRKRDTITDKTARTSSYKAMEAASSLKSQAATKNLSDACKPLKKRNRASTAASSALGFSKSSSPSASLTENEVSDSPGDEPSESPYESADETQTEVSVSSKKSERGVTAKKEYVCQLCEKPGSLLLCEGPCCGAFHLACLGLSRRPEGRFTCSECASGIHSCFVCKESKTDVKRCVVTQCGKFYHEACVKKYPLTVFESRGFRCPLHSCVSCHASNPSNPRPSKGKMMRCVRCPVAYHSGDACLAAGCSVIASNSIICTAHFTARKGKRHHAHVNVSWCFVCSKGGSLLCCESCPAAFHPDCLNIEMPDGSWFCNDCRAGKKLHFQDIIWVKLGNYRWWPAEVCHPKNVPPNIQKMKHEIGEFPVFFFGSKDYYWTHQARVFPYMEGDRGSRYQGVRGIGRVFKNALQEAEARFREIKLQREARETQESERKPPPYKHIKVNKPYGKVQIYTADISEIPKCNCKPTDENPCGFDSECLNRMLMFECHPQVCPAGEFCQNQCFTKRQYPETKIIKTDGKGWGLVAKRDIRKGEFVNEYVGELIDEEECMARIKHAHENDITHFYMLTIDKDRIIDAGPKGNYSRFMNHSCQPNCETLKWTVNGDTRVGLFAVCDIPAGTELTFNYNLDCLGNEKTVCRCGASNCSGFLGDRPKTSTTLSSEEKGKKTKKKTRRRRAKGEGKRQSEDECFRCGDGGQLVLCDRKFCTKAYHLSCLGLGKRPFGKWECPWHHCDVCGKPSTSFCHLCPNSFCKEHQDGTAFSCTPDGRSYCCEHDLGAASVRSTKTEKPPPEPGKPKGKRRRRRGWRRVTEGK
The depositor's hits bear a star; . = no result shown; [ ] = remark or other dose.

SMILES | CFTR F508del cor | ALR H2O2 inh | PglD inh | CASP6 VEID inh | HIV Env fusion | NSD2 inh
O=C(CCC(=O)N1CCOc2ccc(Cl)cc21)N1CCN(c2ccccn2)CC1 | 8.3* | -1 | -3 | 1 | 18 | .
C[C@@H]1CN([C@H](C)CO)C(=O)Cc2cc(NC(=O)Cc3ccccc3)ccc2O[C@@H]1CN(C)C(=O)Nc1ccc2c(c1)OCO2 | 4 | . | 8 | 0 | 13[16.7 µM] | .
CN(C(=O)OC(C)(C)C)c1ccc(-c2nc3ccccc3s2)cc1 | 5 | -11 | 4 | -1 | 57* | .
Cc1ccc(N2C(=O)CC(NNC(=O)c3cccc(S(=O)(=O)N4CCCC4)c3)C2=O)cc1 (configuration not stated) | 2 | 95* | 0 | -1 | 3 | 2
CCc1ccc(CN(C)CCc2ccccn2)cc1 | -1 | 2 | 0 | -7 | . | 9
O=C1/C(=C/c2ccc(N3CCCC3)cc2)NC(=S)N1C1CC1 | . | 97* | 1 | . | . | 4
Cc1cc(NS(=O)(=O)c2ccccc2)ccc1NS(=O)(=O)c1ccccc1 | 8 | . | -1 | 4 | 2 | 0
CO[C@H]1CN(C)C(=O)c2cc(NC(=O)Nc3cc(Cl)cc(Cl)c3)ccc2OC[C@H](C)NC[C@H]1C | 0 | . | . | . | . | .
COc1ccc(NC(=O)N(C)C[C@@H]2OCCCC[C@H](C)Oc3ccc(NC(=O)Nc4ccc(F)cc4)cc3C(=O)N([C@@H](C)CO)C[C@@H]2C)cc1 | -1 | . | 5 | 0 | -16[16.7 µM] | .
CCC(=O)NC(c1ccco1)c1cc(Cl)c2ccccc2c1O (configuration not stated) | -2 | 58 | 9 | 9 | 4 | .
Cn1cnc(S(=O)(=O)N2C[C@@H](O)COC[C@@H]3O[C@H](CC(=O)N4CCN(c5ccccc5)CC4)CC[C@H]32)c1 | 0 | . | 1 | 1 | -2[16.7 µM] | .
O=C(Nc1ccc2c(c1)nc1n2CCOC1)c1ccco1 | . | . | 1 | . | -30 | -4
COc1ccc(S(=O)(=O)Nc2cccc3c2O[C@@H](CN(C)C(=O)NC2CCCCC2)[C@@H](C)CN([C@@H](C)CO)C3=O)cc1 | -2 | . | -2 | 0 | . | .
COc1ccc(C(c2c[nH]c3ccccc23)c2c[nH]c3ccccc23)cc1O | 0 | 88* | -4 | 0 | -39 | .
OCCN1CCN(CCCN2c3ccccc3Sc3ccc(Cl)cc32)CC1 | -1 | 99* | 1 | -8 | 20 | .
COc1ccc(OCc2n[nH]c(=S)n2Cc2ccco2)cc1 | -3 | 36 | . | 1 | -3 | 2
C[C@H](CO)N1C[C@H](C)[C@H](CN(C)C(=O)c2ccc3c(c2)OCO3)Oc2cc(C#Cc3ccccc3F)ccc2S1(=O)=O | 8.8* | . | -4 | 4 | 40[16.7 µM] | .
Cc1ccc(CN2CCSc3ccc(C(=O)NCC4CCCO4)cc32)cc1 (configuration not stated) | . | 87* | 0 | . | . | 0
Fc1ccc(-n2nnnc2-c2cnc(-c3cccs3)nc2C(F)(F)F)cc1 | . | -8 | . | . | 77* | -2
C[C@@H]1O[C@@H](O[C@@H]2[C@@H](O)[C@H](OCCc3ccc(O)c(O)c3)O[C@H](CO)[C@H]2OC(=O)/C=C/c2ccc(O)c(O)c2)[C@H](O)[C@H](O)[C@H]1O | -1 | 98* | 2 | 8 | 7 | .
O=C(O)c1ccc(-n2c(/C=C/c3cccc([N+](=O)[O-])c3)nc3ccccc3c2=O)cc1 | -1 | 90* | -1 | 10 | 1 | 4
COc1ccccc1-c1ccc2c(c1)O[C@H](CN(C)S(=O)(=O)c1ccc(F)cc1)[C@@H](C)CN([C@@H](C)CO)S2(=O)=O | 3 | . | 6 | 0 | . | .
COc1ccc2c3c([nH]c2c1)[C@H](CO)N(Cc1ccccc1F)CC31CN(S(C)(=O)=O)C1 | -1 | . | . | . | . | .
CCN1C(=O)/C(=C\N(C)C)NC1=S | -1 | 98* | . | 1 | 8 | -16
Cc1cc(C(=O)CCC(=O)NC(C)c2ccc(S(N)(=O)=O)cc2)c(C)s1 (configuration not stated) | 8.8* | -4 | -3 | 1 | -4 | -2
SMILES | CFTR F508del cor | ALR H2O2 inh | PglD inh | CASP6 VEID inh | HIV Env fusion | NSD2 inh
CC(=O)N1[C@H](CO)[C@H](c2ccccc2)C12CN(C(=O)Cc1ccccc1)C2 | 2 | . | . | 2 | . | .
C[C@@H]1CCCCO[C@H](CN(C)C(=O)c2ccccc2)[C@H](C)CN([C@H](C)CO)C(=O)c2cc(NC(=O)c3ccccc3)ccc2O1 | -2 | . | -1 | 0 | -2[16.7 µM] | .
COc1ccc(NC2CCCN(C(=O)c3cccs3)C2)cc1 (configuration not stated) | 0 | 99* | -3 | -2 | -5 | 0
COc1ccc(-c2cc3nc(NCc4ccc(N(C)C)cc4)n(C)c(=O)c3s2)cc1OC | -4 | . | -7 | 0 | 2 | 1
CC1(Oc2cccc(F)c2)CCN(Cc2ccc3ccccc3c2)C1 (configuration not stated) | 0 | . | -9 | 0 | 29 | -2
C[C@H](CO)N1C[C@H](C)[C@H](CN(C)S(=O)(=O)c2ccc(F)cc2)Oc2cc(C#Cc3ccc(F)cc3)ccc2S1(=O)=O | 2 | . | -1 | 1 | 16[16.7 µM] | .
Cc1ccc2nc3sc(C(=O)Nc4c(C)[nH]c(=O)[nH]c4=O)c(N)c3cc2c1 | . | -1 | 7 | . | . | -1
C[C@@H](NC(=O)C[C@H]1C[C@H]2c3cc(NC(=O)Nc4ccccc4F)ccc3O[C@H]2[C@H](CO)O1)c1ccccc1 | 3 | . | -1 | -1 | 5[16.7 µM] | .
Cc1ccc(S(=O)(=O)Nc2ccc3c(c2)C(=O)N([C@H](C)CO)C[C@@H](C)[C@H](CN(C)C(=O)NC2CCCCC2)OCCCC[C@H](C)O3)cc1 | 1 | . | 2 | 0 | -50[16.7 µM] | .
N#CC1=C(N)NC(SCc2ccc(Br)cc2)=C(C#N)C12CCCCC2 | . | -20 | -4 | . | 49 | 2
Cc1csc(Nc2ccccc2)n1 | . | 98* | . | 1 | -25 | -1
CCN(CC)c1ccc(/C=N/NC(=O)c2ccoc2C)cc1 | -3 | . | 2 | 2 | -92 | 4
O=C(Cc1ccccn1)N1CC(=O)N2[C@@H](CO)[C@H](c3ccc(C#CC4CCCC4)cc3)[C@@H]2C1 | 1 | . | . | 2 | . | .
CC(=O)Nc1ccc(N=Nc2ccc(O)cc2)cc1 | . | 99* | . | . | -54 | 4
O=C(CSc1nc2ccccc2n1CCc1ccccc1)c1ccc(O)c(O)c1 | -2 | . | -3 | 70* | -1 | 102*
Cc1ccc2[nH]c(O)c(N=Nc3ccccc3[N+](=O)[O-])c2c1 | -5 | . | . | -3 | -43 | 1
CNS(=O)(=O)c1cccc(C(=O)OCC(=O)c2cc(C)n(CC3CCCO3)c2C)c1 (configuration not stated) | 25* | . | 0 | 3 | . | 3
N#C[C@H]1[C@@H](c2ccc(-c3cccc(F)c3)cc2)[C@@H](CO)N1C(=O)NC1CCCCC1 | -2 | . | . | 2 | . | .
CCOc1ccc(NC(=O)C(C)SC(N)=O)cc1 (configuration not stated) | 2 | 99* | 5 | 0 | . | -1
CN1CCN(C(=O)C(=O)c2cn(CC(=O)N3CCOCC3)c3ccccc23)CC1 | 2 | . | -2 | 1 | -10 | -2
